Assay results as given in the supplement of paper PMC10849652.
Targets with a hit are over-represented here; the source holds about 7,900 in all. About 0.6% of all pairs of compound and target were hits.

What was measured:
Experiment in all cases: log2 fold change, soluble protein after heating vs DMSO (PISA); higher = thermal stabilisation; K562 cells, 10 uM, 30 min; active = over 0.2 and 3.5 SD of the protein, either way, in both replicates (recomputed)
[1] = compound: Cc1cccc(CC(=O)N2CCc3c2ccc(-c2cn(C)c4ncnc(N)c24)c3F)n1
Procedure, shortened: (§1)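 K562 cells at 2×10^6 cells/mL were exposed to 10 μM compound for 30 min, then aliquots were heated for 3 min across 48°C-58°C, pooled, and extracted in PBS containing 0.5% NP-40 at 4°C. The supernatant after 21,000xg for 90 min was taken as soluble protein and measured by TMTpro 16plex LC-MS/MS with channel sums equalised. Thermal stability is reported relative to control samples, with values from duplicates. Fold changes are given on a log2 scale.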

nilotinib = compound: Cc1cn(-c2cc(NC(=O)c3ccc(C)c(Nc4nccc(-c5cccnc5)n4)c3)cc(C(F)(F)F)c2)cn1 [nilotinib]
Procedure, shortened: as §1

[2] = compound: Cc1nc(Nc2n[nH]c3c2CN(C(=O)N[C@H](CN(C)C)c2ccccc2)C3(C)C)c2sccc2n1
Procedure, shortened: as §1

dasatinib = compound: Cc1nc(Nc2ncc(C(=O)Nc3c(C)cccc3Cl)s2)cc(N2CCN(CCO)CC2)n1 [dasatinib]
Procedure, shortened: as §1

[3] = compound: Cc1ncc(-c2ccnc(Nc3ccc(S(C)(=O)=O)cc3)n2)n1C(C)C
Procedure, shortened: as §1

[4] = compound: Cn1cc(-c2ccc3c(c2)CCN3C(=O)Cc2cccc(C(F)(F)F)c2)c2c(N)ncnc21
Procedure, shortened: as §1

[5] = compound: Cn1cc(-c2ccc3nnc(C(F)(F)c4ccc5ncccc5c4)n3n2)cn1
Procedure, shortened: as §1

tipifarnib = compound: Cn1cncc1[C@@](N)(c1ccc(Cl)cc1)c1ccc2c(c1)c(-c1cccc(Cl)c1)cc(=O)n2C [tipifarnib]
Procedure, shortened: as §1

mubritinib = compound: FC(F)(F)c1ccc(/C=C/c2nc(COc3ccc(CCCCn4ccnn4)cc3)co2)cc1 [mubritinib]
Procedure, shortened: as §1

bafetinib = compound: Cc1ccc(NC(=O)c2ccc(CN3CC[C@H](N(C)C)C3)c(C(F)(F)F)c2)cc1Nc1nccc(-c2cncnc2)n1 [bafetinib]
Procedure, shortened: as §1

Measured: log2 fold change

ITGA2B (UniProt P08514)
inactive: [1] 0.256 | nilotinib -0.04 | [2] -0.013 | dasatinib 0.012 | [3] -0.151 | [4] -0.122 | [5] -0.051 | tipifarnib 0.073

LUM (UniProt P51884)
UniProt P51884, sequence (P51884 whole entry, looked up): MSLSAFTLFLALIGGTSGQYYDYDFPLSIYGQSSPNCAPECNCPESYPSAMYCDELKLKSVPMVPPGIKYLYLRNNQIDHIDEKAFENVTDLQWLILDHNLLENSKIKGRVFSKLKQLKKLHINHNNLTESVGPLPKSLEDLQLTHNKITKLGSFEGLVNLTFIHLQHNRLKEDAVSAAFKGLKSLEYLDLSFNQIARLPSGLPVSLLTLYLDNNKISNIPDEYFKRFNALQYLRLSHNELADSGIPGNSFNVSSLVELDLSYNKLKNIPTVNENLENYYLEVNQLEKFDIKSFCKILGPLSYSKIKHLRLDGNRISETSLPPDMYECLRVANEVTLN
inactive: nilotinib 0.449 | [2] 0.036 | dasatinib 0.002 | [3] 0.257 | [4] 0.177 | [5] -0.075 | tipifarnib 0.055

MAP4K4 isoform 6 (UniProt O95819)
inactive: nilotinib 0.047 | [2] -0.034 | dasatinib -0.001 | [3] 0.008 | [4] 0.1 | mubritinib 0.02

ITPRID2 (UniProt P28290)
inactive: [5] -0.032 | tipifarnib -0.056

KIF1B isoform 3 (UniProt O60333)
inactive: mubritinib 0.168

KMT5A (UniProt Q9NQR1)
inactive: [1] -0.218

LDLRAP1 (UniProt Q5SW96)
inactive: bafetinib -0.011 | [5] 0.14

MAPRE3 isoform 2 (UniProt Q9UPY8)
UniProt Q9UPY8, sequence (Q9UPY8 whole entry, looked up): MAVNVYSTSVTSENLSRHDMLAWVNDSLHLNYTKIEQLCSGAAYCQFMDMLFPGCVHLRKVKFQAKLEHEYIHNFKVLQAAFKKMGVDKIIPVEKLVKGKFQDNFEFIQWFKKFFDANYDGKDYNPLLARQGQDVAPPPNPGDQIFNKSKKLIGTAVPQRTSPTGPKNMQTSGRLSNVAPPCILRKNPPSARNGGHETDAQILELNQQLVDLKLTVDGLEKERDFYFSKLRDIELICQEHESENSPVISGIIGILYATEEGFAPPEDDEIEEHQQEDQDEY
inactive: nilotinib -0.539 | [2] -0.355 | [3] -0.118 | [4] -0.028 | tipifarnib 0.201

MED17 (UniProt Q9NVC6)
UniProt Q9NVC6, sequence (Q9NVC6 whole entry, looked up): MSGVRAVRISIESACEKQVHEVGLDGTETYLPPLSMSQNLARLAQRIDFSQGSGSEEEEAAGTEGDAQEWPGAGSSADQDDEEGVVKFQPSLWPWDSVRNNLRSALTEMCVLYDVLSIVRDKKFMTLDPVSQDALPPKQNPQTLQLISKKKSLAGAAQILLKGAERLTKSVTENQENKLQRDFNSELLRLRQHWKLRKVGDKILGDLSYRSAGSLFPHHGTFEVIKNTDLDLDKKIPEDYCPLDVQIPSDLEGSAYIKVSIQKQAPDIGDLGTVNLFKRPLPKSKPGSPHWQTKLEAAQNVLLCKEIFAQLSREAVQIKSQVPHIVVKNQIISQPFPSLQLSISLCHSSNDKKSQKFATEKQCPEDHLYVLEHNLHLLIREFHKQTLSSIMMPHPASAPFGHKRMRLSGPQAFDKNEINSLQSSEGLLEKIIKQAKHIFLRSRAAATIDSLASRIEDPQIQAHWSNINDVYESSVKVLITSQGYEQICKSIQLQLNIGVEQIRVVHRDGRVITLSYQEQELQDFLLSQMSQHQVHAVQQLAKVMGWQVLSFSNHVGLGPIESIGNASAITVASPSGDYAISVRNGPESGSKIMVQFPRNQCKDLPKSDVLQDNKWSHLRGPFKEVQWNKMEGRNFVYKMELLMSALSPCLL
inactive: [1] -0.033 | nilotinib 0.069 | [2] 0.079 | dasatinib -0.152 | [3] -0.108 | [4] -0.033 | [5] -0.069 | tipifarnib 0.077 | mubritinib 0.015

MAPK7 (UniProt Q13164)
inactive: [1] 0.034

MARCHF3 (UniProt Q86UD3)
inactive: bafetinib 0.109 | nilotinib 0.156 | [2] 0.15 | [3] 0.036 | tipifarnib 0.001

MFSD12 isoform 3 (UniProt Q6NUT3)
inactive: [1] 0.047 | dasatinib -0.093 | [4] -0.124

IKZF1 (UniProt R9R4D9)
inactive: [1] -0.164 | dasatinib -0.17 | [4] -0.044 | tipifarnib -0.119

MAPK11 (UniProt Q15759)
inactive: [1] -0.116 | [5] -0.024

LRFN1 (UniProt Q9P244)
UniProt Q9P244, sequence (Q9P244 whole entry, looked up): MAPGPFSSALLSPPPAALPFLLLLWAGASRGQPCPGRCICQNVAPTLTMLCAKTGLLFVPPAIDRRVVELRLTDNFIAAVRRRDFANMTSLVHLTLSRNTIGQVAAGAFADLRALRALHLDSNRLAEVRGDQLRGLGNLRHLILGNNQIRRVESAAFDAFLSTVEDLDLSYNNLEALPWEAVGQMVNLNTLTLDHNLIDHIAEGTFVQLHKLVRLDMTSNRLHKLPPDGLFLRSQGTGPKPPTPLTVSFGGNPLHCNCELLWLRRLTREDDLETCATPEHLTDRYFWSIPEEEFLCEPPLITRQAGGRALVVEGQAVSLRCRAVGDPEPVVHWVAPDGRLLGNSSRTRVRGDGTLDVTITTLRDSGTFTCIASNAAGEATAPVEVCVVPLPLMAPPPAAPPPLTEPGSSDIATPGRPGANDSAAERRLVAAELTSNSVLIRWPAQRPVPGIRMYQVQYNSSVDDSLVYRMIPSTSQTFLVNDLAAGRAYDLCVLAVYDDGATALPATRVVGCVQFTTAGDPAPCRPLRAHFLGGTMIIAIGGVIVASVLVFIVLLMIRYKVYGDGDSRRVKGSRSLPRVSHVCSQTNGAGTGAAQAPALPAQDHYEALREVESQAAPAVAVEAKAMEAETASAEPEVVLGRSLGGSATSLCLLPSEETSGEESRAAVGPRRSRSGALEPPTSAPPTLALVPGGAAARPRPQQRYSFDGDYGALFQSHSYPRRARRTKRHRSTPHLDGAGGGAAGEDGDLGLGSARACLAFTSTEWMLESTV
inactive: bafetinib -0.017 | dasatinib -0.129 | [4] 0.178 | [5] 0.011 | tipifarnib -0.026

INTS5 (UniProt Q6P9B9)
UniProt Q6P9B9, sequence (Q6P9B9 whole entry, looked up): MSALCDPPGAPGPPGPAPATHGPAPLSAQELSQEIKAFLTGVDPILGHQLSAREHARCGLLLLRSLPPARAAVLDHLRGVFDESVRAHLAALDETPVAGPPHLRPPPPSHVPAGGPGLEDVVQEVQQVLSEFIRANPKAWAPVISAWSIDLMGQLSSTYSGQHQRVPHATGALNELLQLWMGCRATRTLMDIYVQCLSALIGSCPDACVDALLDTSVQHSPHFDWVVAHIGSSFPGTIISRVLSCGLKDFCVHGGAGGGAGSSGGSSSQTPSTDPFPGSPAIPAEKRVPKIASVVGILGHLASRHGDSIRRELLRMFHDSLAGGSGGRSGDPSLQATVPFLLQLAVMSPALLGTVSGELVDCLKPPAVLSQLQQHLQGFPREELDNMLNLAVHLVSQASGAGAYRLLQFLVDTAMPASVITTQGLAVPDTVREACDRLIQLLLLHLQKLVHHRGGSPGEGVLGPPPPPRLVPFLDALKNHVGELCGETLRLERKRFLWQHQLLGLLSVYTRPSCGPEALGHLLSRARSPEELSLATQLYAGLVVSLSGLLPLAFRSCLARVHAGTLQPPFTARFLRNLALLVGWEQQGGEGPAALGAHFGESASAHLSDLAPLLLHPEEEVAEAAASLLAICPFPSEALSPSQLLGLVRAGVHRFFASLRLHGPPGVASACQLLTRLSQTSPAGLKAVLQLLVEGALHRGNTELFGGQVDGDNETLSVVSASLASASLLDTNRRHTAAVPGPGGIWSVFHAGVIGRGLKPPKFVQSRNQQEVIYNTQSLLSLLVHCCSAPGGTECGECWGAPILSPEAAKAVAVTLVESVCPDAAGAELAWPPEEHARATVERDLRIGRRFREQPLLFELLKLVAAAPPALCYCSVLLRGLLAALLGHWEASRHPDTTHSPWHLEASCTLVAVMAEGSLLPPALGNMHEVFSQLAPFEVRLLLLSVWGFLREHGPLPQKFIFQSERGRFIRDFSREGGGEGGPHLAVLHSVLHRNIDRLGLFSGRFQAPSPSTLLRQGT
inactive: bafetinib -0.035 | nilotinib 0.146 | [2] -0.08 | dasatinib -0.11 | [3] 0.167 | [5] -0.003 | tipifarnib -0.145 | mubritinib 0.23

IKZF1 isoform 2 (UniProt Q13422)
UniProt Q13422, sequence (Q13422 whole entry, looked up): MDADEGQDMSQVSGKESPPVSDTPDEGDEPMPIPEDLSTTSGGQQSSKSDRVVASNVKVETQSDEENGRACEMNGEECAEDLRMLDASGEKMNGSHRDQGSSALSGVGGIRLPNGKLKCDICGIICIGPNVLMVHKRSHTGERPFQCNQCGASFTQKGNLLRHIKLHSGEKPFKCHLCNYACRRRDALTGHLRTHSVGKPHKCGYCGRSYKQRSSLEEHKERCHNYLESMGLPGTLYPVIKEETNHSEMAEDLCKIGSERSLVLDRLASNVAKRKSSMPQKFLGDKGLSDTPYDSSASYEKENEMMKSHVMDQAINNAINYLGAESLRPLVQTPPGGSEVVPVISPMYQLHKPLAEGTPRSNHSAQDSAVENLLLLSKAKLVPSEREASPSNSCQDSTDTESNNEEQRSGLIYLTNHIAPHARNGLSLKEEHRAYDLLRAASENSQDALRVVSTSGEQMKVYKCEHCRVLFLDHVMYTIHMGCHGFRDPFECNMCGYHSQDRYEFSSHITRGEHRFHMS
inactive: bafetinib -0.217 | nilotinib 0.101 | [2] -0.018 | [3] 0.043 | [4] -0.026 | [5] 0.015 | mubritinib -0.024

ILF3 (UniProt Q12906)
UniProt Q12906, sequence (Q12906 whole entry, looked up): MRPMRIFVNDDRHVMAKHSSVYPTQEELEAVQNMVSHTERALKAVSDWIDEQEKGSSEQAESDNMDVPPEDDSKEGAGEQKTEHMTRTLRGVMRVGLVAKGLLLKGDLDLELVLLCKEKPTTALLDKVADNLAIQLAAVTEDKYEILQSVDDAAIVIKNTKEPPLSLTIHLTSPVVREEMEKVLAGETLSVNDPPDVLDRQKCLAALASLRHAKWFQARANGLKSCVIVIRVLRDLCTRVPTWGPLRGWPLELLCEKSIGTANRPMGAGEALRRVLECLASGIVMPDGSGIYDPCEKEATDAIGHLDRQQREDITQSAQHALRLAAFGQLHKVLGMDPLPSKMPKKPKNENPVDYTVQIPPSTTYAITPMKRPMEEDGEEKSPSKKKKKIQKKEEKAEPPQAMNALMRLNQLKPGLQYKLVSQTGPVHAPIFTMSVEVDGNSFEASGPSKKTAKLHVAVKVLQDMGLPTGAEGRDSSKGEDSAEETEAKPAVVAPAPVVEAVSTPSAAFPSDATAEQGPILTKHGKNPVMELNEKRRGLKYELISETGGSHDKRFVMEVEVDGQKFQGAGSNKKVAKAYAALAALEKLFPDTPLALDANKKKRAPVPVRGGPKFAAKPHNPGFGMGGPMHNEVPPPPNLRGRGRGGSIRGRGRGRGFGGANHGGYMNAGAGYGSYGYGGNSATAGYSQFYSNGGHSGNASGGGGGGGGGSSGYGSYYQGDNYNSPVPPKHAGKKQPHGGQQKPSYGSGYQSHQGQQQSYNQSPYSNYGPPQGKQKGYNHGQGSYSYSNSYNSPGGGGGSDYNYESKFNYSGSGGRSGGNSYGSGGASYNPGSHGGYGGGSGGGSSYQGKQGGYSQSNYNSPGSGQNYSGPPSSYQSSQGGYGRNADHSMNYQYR
inactive: bafetinib 0.084 | nilotinib -0.065 | [2] 0.167 | [3] 0.364 | mubritinib -0.074

MED29 (UniProt Q9NX70)
inactive: nilotinib 0.017 | [2] 0.027 | dasatinib 0.226 | [3] -0.14 | tipifarnib 0.169 | mubritinib -0.136

MAP4 isoform 5 (UniProt P27816)
inactive: bafetinib -0.028 | nilotinib -0.181 | [2] 0.028 | [3] 0 | [5] -0.037 | tipifarnib 0.066 | mubritinib 0.027

MAP2K5 (UniProt Q13163)
UniProt Q13163, sequence (Q13163 whole entry, looked up): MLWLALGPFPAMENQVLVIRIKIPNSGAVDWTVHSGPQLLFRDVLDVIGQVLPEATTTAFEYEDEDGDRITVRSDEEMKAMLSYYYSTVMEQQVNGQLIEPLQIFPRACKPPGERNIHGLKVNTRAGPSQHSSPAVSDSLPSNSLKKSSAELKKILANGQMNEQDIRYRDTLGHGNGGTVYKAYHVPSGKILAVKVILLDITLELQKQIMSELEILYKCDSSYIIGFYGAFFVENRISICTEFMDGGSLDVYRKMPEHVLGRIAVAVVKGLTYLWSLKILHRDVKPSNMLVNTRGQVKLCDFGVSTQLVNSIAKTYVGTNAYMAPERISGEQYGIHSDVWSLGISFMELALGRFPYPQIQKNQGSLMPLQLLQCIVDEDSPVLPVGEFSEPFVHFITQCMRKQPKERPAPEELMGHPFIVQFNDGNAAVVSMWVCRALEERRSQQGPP
inactive: dasatinib 0.063 | [4] 0.06 | [5] 0

MAGED1 isoform 2 (UniProt Q9Y5V3)
inactive: nilotinib -0.035 | [2] -0.008 | dasatinib 0.057 | [3] -0.082 | [4] 0.111 | tipifarnib -0.104

MFAP3 (UniProt P55082)
inactive: bafetinib -0.385 | dasatinib -0.083

LSR isoform 3 (UniProt Q86X29)
inactive: dasatinib -0.074 | [4] 0.026 | tipifarnib 0.101 | mubritinib 0.435

KIF21A (UniProt H0YI78)
inactive: [5] 0.134

IGFBP3 isoform 2 (UniProt P17936)
inactive: [1] 0.043 | dasatinib -0.001 | [4] 0.106 | tipifarnib -0.087

LYN isoform 2 (UniProt P07948)
inactive: nilotinib -0.001 | [2] -0.418 | [3] -0.006 | [4] 0 | tipifarnib 0.075

KIF13A isoform 4 (UniProt Q9H1H9)
inactive: [4] 0.069

MAP4K2 (UniProt Q12851)
inactive: bafetinib -0.116 | nilotinib -0.187 | [2] 0.024 | [3] -0.13 | [4] -0.135 | tipifarnib -0.048
